Laboratory results as given in PubChem BioAssay AID2147 (National Center for Advancing Translational Sciences (NCATS), 2009).
About 3,600 (1.6%) of roughly 230,000 compounds were called active. A call without a number means that no potency is given here. Roughly 15% stayed inconclusive and do not appear here. Calls follow the shape of the dose curve; as a rule, active = well fitted inhibition curve with a large enough effect (not every such curve was filed as active); inconclusive = small, poorly fitted or top-dose-only effect, or another doubt; inactive = no such curve, though single readings can be large or run the other way. This excerpt belongs to a sample that is enriched for actives.

molecular target: Lysine-specific demethylase 4E (Homo sapiens) (UniProt B2RXH2); test: qHTS Assay for Inhibitors of Human Jumonji Domain Containing 2E (JMJD2E); conditions: JMJD2E catalytic domain, FDH-coupled NADH fluorescence (FDH is formaldehyde dehydrogenase); series mostly up to 57.1 µM
Also: nearly all actives have a fitted effect of over 50% in size.
Potency is read from the fitted curve at half-maximal effect.

Chain of Lysine-specific demethylase 4E (Homo sapiens) (B2RXH2 1-337 limits assumed): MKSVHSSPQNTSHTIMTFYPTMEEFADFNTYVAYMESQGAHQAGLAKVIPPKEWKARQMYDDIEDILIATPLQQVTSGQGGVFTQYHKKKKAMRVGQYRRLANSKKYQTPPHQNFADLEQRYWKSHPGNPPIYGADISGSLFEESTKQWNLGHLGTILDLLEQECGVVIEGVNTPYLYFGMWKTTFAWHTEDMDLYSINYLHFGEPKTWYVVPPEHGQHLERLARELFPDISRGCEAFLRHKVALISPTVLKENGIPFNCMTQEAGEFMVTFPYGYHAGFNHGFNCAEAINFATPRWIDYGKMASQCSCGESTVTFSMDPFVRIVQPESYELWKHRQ

Row | SMILES | Potency
1 | Cc1ccnc(NC(=O)CCC(=O)N(CC(=O)NCCc2ccccc2)Cc2cccs2)c1 | inactive
2 | CCOC(=O)c1c(C)oc(C)c(C(=O)OCC)c1=O | inactive
3 | COCc1ccc(C(=O)N2CCc3c([nH]c4ccccc34)C2c2ccccn2)s1 (stereo not drawn) | inactive
4 | COc1ccc(OC)c(NC(=O)CN(Cc2ccc(Cl)cc2)S(C)(=O)=O)c1 | inactive
5 | O=C(CSc1ncn[nH]1)Nc1nc(-c2cccc([N+](=O)[O-])c2)cs1 | inactive
6 | O=C(CCC(=O)Nc1ccccc1)N/N=C/c1ccccc1F | inactive
7 | CCc1nc(C)cn1S(=O)(=O)c1cc([N+](=O)[O-])ccc1Cl | inactive
8 | C#CCNc1ccc(C(=O)OCC)cc1 | inactive
9 | CCOC(=O)c1cn[nH]c1NC(=S)Nc1ccccc1 | inactive
10 | COc1ccc(N2CCN(Cc3ccc(Br)s3)CC2)cc1 | 14.1 µM (active)
11 | O=C(NC(=O)N1CCSCC1)c1c(Cl)cccc1Cl | inactive
12 | Cc1ccc(C(=O)NC(=S)Nc2ccccc2C)cc1 | inactive
13 | c1ccc(C2c3[nH]c4ccccc4c3CCN2Cc2cccn2-c2cccnc2)nc1 (stereo not drawn) | 14.1 µM (active)
14 | O=c1c(-c2ccccc2)cnc2n1CCS2 | inactive
15 | O=C(COC(=O)c1ccc2c(c1)OCCO2)NCc1ccccc1 | inactive
16 | COCc1c(C(=O)N/N=C/C2CC=CCC2)nnn1-c1nonc1N (stereo not drawn) | inactive
17 | O=C(COC(=O)c1c2c(nc3ccccc13)/C(=C\c1cccs1)CCC2)Nc1ccccc1Cl | inactive
18 | O=C(Nc1ccccc1)N1CCN(C2c3ccccc3-c3ccccc32)CC1 | inactive
19 | Cc1ccc(S(=O)(=O)N(C)C)cc1NC(=O)c1n[nH]c(=O)c2ccccc12 | inactive
20 | CCOCCCNCc1cc(Br)ccc1OCC | inactive
21 | CCOC(=O)N1CCN(C(=O)c2cn(C)c3ccc(S(=O)(=O)N4CCCC4)cc3c2=O)CC1 | inactive
22 | O=C(/C=C/Sc1ncn[nH]1)c1ccc(Cl)cc1 | 7.08 µM (active)

Row | SMILES | Potency
23 | O=C(N/N=C/c1ccccc1O)/C(=C/c1ccccc1)CCO | 20 µM (active)
24 | CCOC(=O)NC(=O)/C(C#N)=C\c1ccccc1 | inactive
25 | CC1(C)CC(=O)C(N=Nc2c(F)cccc2F)=C(O)C1 | inactive
26 | c1ccc(CSc2nnc(-c3ccco3)n2Cc2ccccc2)cc1 | inactive
27 | Oc1ccc(N2CCN(C(=S)NCc3ccccc3)CC2)cc1 | inactive
28 | CCOc1ccc(NC(=O)CCC(=O)N/N=C/c2ccc([N+](=O)[O-])s2)cc1 | inactive
29 | NC(=O)C1=C[C@@H](c2csc3ccccc23)C[C@@H](OCc2ccc(CO)cc2)O1 | 22.4 µM (active)
30 | CCN(CC)c1ccc(/C=N/Nc2nc(C)cc(C)n2)c(O)c1 | inactive
31 | Cc1cccc(N2C(=O)CC(SC(N)=Nc3ccccc3)C2=O)c1 (stereo not drawn) | inactive
32 | COc1cccc(/C=N\NC(=O)C2=NNC(=O)C2C)c1O (stereo not drawn) | 7.08 µM (active)
33 | Nc1ccc(N=Nc2ccccc2Cl)c(N)n1 | inactive
34 | Oc1ccc(N=Nc2nccs2)c(O)c1 | 8.91 µM (active)
35 | CN(C(=O)CCn1c(=S)oc2ccccc21)C1CCCCC1 | inactive
36 | Cc1oc(C(N)=O)cc1COc1ccc(C(N)=O)cc1 | inactive
37 | COc1ccccc1P(=O)(c1ccccc1)c1ccccc1NC(C)=O (stereo not drawn) | inactive
38 | CC(=O)N1CCC(N(C(=O)Nc2ccc(Cl)cc2)C(C)C)CC1 | inactive
39 | COc1ccccc1OCC(=O)O/N=C(\N)c1ccccn1 | inactive
40 | Cc1c(CCOC(=O)CC23CC4CC(CC(C)(C4)C2)C3)sc[n+]1Cc1ccc([N+](=O)[O-])cc1 | 10 µM (active)
41 | Cc1ccc(NNC(=O)c2c(F)cccc2Cl)cc1Cl | inactive
42 | O=C(CCCN1C(=O)/C(=C\c2ccccc2)SC1=S)Nc1ccccc1O | inactive
43 | O=C(NCc1ccccc1)c1ccc(S(=O)(=O)Nc2cccc(C(F)(F)F)c2)cc1 | inactive
44 | CN1CCN(C2=NCCO2)CC1 | inactive

Row | SMILES | Potency
45 | O=C(CNc1ccc(F)cc1F)NC(=O)NCc1ccco1 | inactive
46 | O/N=C1\CC2(Cc3nonc31)OCCO2 | inactive
47 | O=C(Nc1cn(-c2ccccc2)nc1-c1ccccc1)c1ccccc1 | inactive
48 | CCN(CC(=O)NCCc1ccccc1)S(=O)(=O)c1ccccc1 | inactive
49 | CCOC(=O)c1ccc(N2C(=O)CC(Sc3nc(O)c(CC)c(=O)[nH]3)C2=O)cc1 (stereo not drawn) | inactive
50 | COc1ccc(C(C[N+](=O)[O-])n2nc(C)cc2C)cc1 (stereo not drawn) | inactive
51 | CCOC(=O)c1c(C)[nH]c(=S)c(C#N)c1-c1ccccc1 | inactive
52 | COc1cc(/C=C2/C(=O)NN(c3ccc(F)cc3)C2=O)cc([N+](=O)[O-])c1O | inactive
53 | CCOC(=O)CSc1nc(C)c(Oc2ccc(Cl)cc2Cl)c(=O)[nH]1 | inactive
54 | c1ccc(-c2nnc(N3CCOCC3)c3ccccc23)cc1 | inactive
55 | COc1cccc(/C=N/Nc2cc(C)nc(-c3ccccc3O)n2)c1O | inactive
56 | CN(C)S(=O)(=O)c1cccc(C(=O)Nc2cccnc2)c1 | inactive
57 | O=c1oc2c(CN3CCCCC3)c(O)ccc2c2c1CCCCC2 | 3.16 µM (active)
58 | CC(=O)Nc1nc2c(s1)C(=O)NCC(C)(C)C2 | inactive
59 | O=C(CSc1nnnn1-c1ccc(O)cc1)c1ccc(F)cc1 | inactive
60 | COc1ccc(N2C(=O)CC(Sc3n[nH]c(-c4ccc(C)cc4)n3)C2=O)cc1 (stereo not drawn) | inactive
61 | CCC(C)(C)NC(=O)C1c2ccccc2Oc2ccccc21 | inactive
62 | Brc1ccc(CSc2ccc(-c3ccco3)nn2)cc1 | inactive
63 | Nc1ccccc1SC(C[N+](=O)[O-])c1ccccc1 (stereo not drawn) | 6.31 µM (active)
64 | O=[N+]([O-])c1ccc(C=Nc2ccc(Cl)cc2Cl)s1 | 22.4 µM (active)
65 | CCOC(=O)/C(C#N)=C/c1ccc(N2CCCCC2)cc1 | inactive
66 | O=C(O)CC/C(=N\NC(=O)c1ccc(F)cc1)c1ccc(Br)cc1 | inactive

Row | SMILES | Potency
67 | CCCn1nc(C(=O)N2CCCc3ccccc32)c2ccccc2c1=O | inactive
68 | CC(=O)Nc1ccc(/C=N/Nc2ccc(C(=O)c3c(C)cc4ccccn34)cc2[N+](=O)[O-])cc1 | inactive
69 | COc1ccc(CCNC(=O)CCCCn2c(=O)[nH]c3ccccc3c2=O)cc1OC | inactive
70 | CCc1c(C)[nH]c(=S)c(C#N)c1C | 20 µM (active)
71 | Cc1ccc(N2C(=O)CC(Sc3ncn[nH]3)C2=O)cc1 (stereo not drawn) | 2.51 µM (active)
72 | O=C1CC(N2CCN(c3ccc(F)cc3)CC2)C(=O)N1c1ccccc1 (stereo not drawn) | inactive
73 | CCCc1ccc(C(=O)[C@@H]2[C@@H](C(C)=O)N3c4ccc(F)cc4C=C[C@@H]3[C@@]23C(=O)Nc2ccccc23)cc1 | 14.1 µM (active)
74 | O=C(COC(=O)c1ccc(S(=O)(=O)Nc2ccccc2)cc1)NCC1CCCO1 (stereo not drawn) | inactive
75 | Cc1cc(C)n(CC(C)NCc2c(C(=O)N3CCOCC3)nc3c(C)cccn23)n1 (stereo not drawn) | inactive
76 | Cc1cc(C)cc(C(=O)NC2C(=O)N3C(C(=O)O)=C(CSc4nnc(C)s4)CSC23)c1 (stereo not drawn) | inactive
77 | COc1ccc(CCC(=O)c2c(O)cc(OC3OC(CO)C(O)C(O)C3O[C@@H]3OC(C)C(O)C(O)C3O)cc2O)cc1O (stereo partly drawn) | inactive
78 | CN1CCN(c2ncc3c(n2)CC(c2ccccc2F)CC3=O)CC1 (stereo not drawn) | inactive
79 | Oc1cccc(C2c3[nH]c4ccccc4c3CCN2Cc2cnn(-c3ccccc3)c2)c1 (stereo not drawn) | inactive
80 | O=C(O)c1ccc(NC(=O)c2cn(-c3ccccc3)nc2-c2ccc(Cl)cc2)cc1 | inactive
81 | c1cnn(-c2cc(N3CCOCC3)ncn2)c1 | inactive
82 | CCCCCc1nnc(NC(=O)c2ccc(=O)n(C)n2)s1 | inactive
83 | CCOC(=O)C1CCN(CCC(=O)Nc2cccc(C)c2)CC1 | inactive
84 | C=CCNC(=O)CSc1nc2scc(-c3ccco3)c2c(=O)n1CC=C | inactive
85 | CCOC(=O)N1CCN(c2c(NCCN3CCN(c4ccccc4F)CC3)c(=O)c2=O)CC1 | inactive
86 | O=C(O)Cc1csc(-c2cccc(Oc3ccccc3)c2)n1 | inactive
87 | Cc1cc(=O)[nH]c(SCC(N)=O)c1C#N | inactive
88 | CCNC(=O)c1c(O)c2cccc3c2n(c1=O)CC3 | 3.16 µM (active)

Row | SMILES | Potency
89 | CCn1cc(C(=O)NCC2CCCO2)c(=O)c2cc(S(=O)(=O)N3CCCCC3)ccc21 (stereo not drawn) | inactive
90 | C/C(=N\NC(=O)c1ccc(C)cc1)C1C(=O)c2ccccc2C1=O | 25.1 µM (active)
91 | Cc1ccc(C(=O)NCCNC(=O)c2ccccc2)cc1 | inactive
92 | O=C1CC(Sc2ncn[nH]2)C(=O)N1c1ccccc1 (stereo not drawn) | 2.24 µM (active)
93 | CC(C)NC[C@H](O)c1ccc2ccccc2c1 | inactive
94 | Cc1ccc(/C=N/NC(=S)Nc2cccc(S(=O)(=O)N(C)C)c2)o1 | inactive
95 | Cc1c([N+](=O)[O-])c(N)nn1C | inactive
96 | O=C(N/N=C/c1ccc([N+](=O)[O-])o1)c1cccc(S(=O)(=O)N2CCOCC2)c1 | inactive
97 | Nc1nonc1-n1nnc(C(=O)N/N=C/c2cc(Br)ccc2O)c1CSC1=NCCS1 | 20 µM (active)
98 | O=S(=O)(Nc1n[nH]c(C(F)(F)F)n1)c1ccccc1 | inactive
99 | NC(=O)c1ccc(NC(=O)COC(=O)c2c3c(nc4ccccc24)/C(=C\c2ccc4c(c2)OCO4)CCC3)cc1 | 3.16 µM (active)
100 | c1ccc(CSc2nnc(-c3ccco3)c(-c3ccco3)n2)cc1 | 7.94 µM (active)
101 | NC(=O)C1(C(N)=O)OC1c1ccc(Cl)cc1Cl (stereo not drawn) | inactive
102 | COc1ccc(-c2csc(Nc3ccccn3)n2)cc1 | inactive
103 | Cc1ccc(NC(=O)c2ccn(C(=O)Nc3ccccc3)n2)c(C)c1 | inactive
104 | Cc1ccc(C(=O)NC(=S)NCCN2CCOCC2)cc1 | inactive
105 | Cc1ccc(NC(=S)NCCN2CCOCC2)cc1 | inactive
106 | COC(=O)N(NC(=O)C(O)(C(C)C)C(C)C)c1ccccc1 | inactive
107 | O=C(CSc1nnnn1-c1ccc(O)cc1)N1N=C(c2ccc3ccccc3c2)CC1c1ccccc1 (stereo not drawn) | 1.41 µM (active)
108 | Cc1[nH]n(C)c(=O)c1N=Nc1ccc(S(C)(=O)=O)cc1 | inactive
